The results in this text go back to PubChem BioAssay.

The structures appear in SMILES notation. Inconclusive results are not listed. Activity calls are given as the source filed them. Unless noted, cut-off not given; nearly all actives show AC50 up to about 26 µM.

Assay [1] can be described thus: viability loss in pontine glioma line – cell-based, SU-DIPG-IV, MIPE4.0, CellTiter-Glo, qHTS, dose response (AID 1347063; cut-off not given, nearly all actives have AC50 up to about 30 µM;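 further: compound exposure lasted 48 hours before the viability readout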). Conditions: CellTiter-Glo ATP luminescence.
Assay [2] can be described thus: viability loss in pontine glioma line – cell-based, SU-DIPG-XIII, MIPE5.0, CellTiter-Glo, qHTS, dose response (AID 1347064; cut-off not given, nearly all actives have AC50 up to about 23 µM;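 on AC50: cells exposed to compound for 48 hours before the viability read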). The settings on record: CellTiter-Glo ATP luminescence.
A short description of assay [3]: viability loss in pontine glioma line – cell-based, SU-DIPG-XXV, MIPE5.0, CellTiter-Glo, qHTS, dose response (AID 1347065).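 Further: cells exposed to compound for 48 hours before ATP readout.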 The settings on record: CellTiter-Glo ATP luminescence.
Assay [4] in a line: growth inhibition, single agent or in combination, cell-based, chromothripsis tumors, cisplatin or BGB combos (AID 1671449; in the data active means inhibition above about 80%;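 further: cells exposed for 96 hours; 0% = vehicle DMSO and 100% = killing by high DMSO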). Conditions: LFS_MB_P medulloblastoma cells.
Assay [5] is described as follows: growth inhibition, single agent and combos, cell-based, chromothripsis tumors, cisplatin or BGB combos (AID 1671450; in the data active means inhibition above about 80%;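 further: cells exposed to compound for four days; 0% = vehicle DMSO and 100% = cell killing by high DMSO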). The settings on record: HDN33 neuroblastoma cells, stronger effect = higher value.
Assay [6] can be described thus: growth inhibition, single agents and combos, ICB984, cell-based, cisplatin or BGB combos, synergistic combos for chromothripsis tumors (AID 1671451; call rule not given here;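 further: cells exposed for 96 hours before readout; 0% = vehicle DMSO and 100% = killing by high DMSO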). The settings on record: ICB984 medulloblastoma cells, drug combinations, stronger effect = higher value.
The nature of assay [7]: growth inhibition, single agents and combos, HTB85, cell-based, BGB or cisplatin IC20 combos, synergistic combos for chromothripsis tumors (AID 1671453; in the data active means inhibition above about 80%;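 further: cells exposed for 96 hours before readout; 0% = vehicle DMSO and 100% = high DMSO killing control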). Conditions: HTB85 osteosarcoma cells, drug combinations, stronger effect = higher value.
Assay [8] can be described thus: growth inhibition, MDA-MB-436, cell-based, BGB or cisplatin combos, synergistic combos for chromothripsis tumors (AID 1671458; call rule not given here;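 further: cells exposed for 96 hours; 0% = vehicle DMSO and 100% = killing by high DMSO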). Conditions: MDA-MB-436 breast carcinoma growth inhibition, drug combinations, stronger effect = higher value.
Assay [9] in a line: BT084 cell growth, single and combined drugs, ICGC_MB145, cisplatin and BGB IC40 combos (AID 1671461; in the data active means inhibition above about 80%;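 further: cells exposed to drugs for 96 hours; 0% = vehicle DMSO and 100% = high DMSO full killing control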). The settings on record: BT084 medulloblastoma cells, drug combinations, stronger effect = higher value.
Assay [10] is described as follows: RCMB18 cell growth, single agent and combined, cisplatin and BGB IC40 combos (AID 1671462; in the data active means inhibition above about 80%;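 further: cells exposed to compound for four days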). Conditions: RCMB18 medulloblastoma cells, stronger effect = higher value.
Assay [11] is described as follows: CRL1545 cell growth, single agent and combined, cisplatin and BGB IC20 combos (AID 1671464; in the data active means inhibition above about 80%;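 further: cells exposed to compound for 96 hours before readout; 0% = vehicle DMSO and 100% = high DMSO killing control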). Conditions: CRL1545 osteosarcoma cells, stronger effect = higher value.
Assay [12] is described as follows: compounds altering circadian rhythm period length – cell-based, LOPAC library, luminescence reporter (AID 2774; call rule not given here;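 further: values are relative to mean of DMSO wells on each plate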). The settings on record: circadian reporter cells, at 7 µM, actives lie on both sides.
The nature of assay [13]: compounds altering viability of human ES cells (AID 493140; call rule not given here;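 further: cells exposed to compounds for four days before counting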). Conditions: human embryonic stem cell survival screen; stronger effect = higher value.
Assay [14] has as its system Hepatitis C virus NS3 helicase. In words: blockers of NS3h binding to ssDNA – biochemical, fluorescence polarization, LOPAC1280 library, primary screen (AID 687035; in the data active means inhibition above about 37%). Conditions: Purified HCV NS3 helicase, Cy5-dT15 ssDNA binding fluorescence polarization; stronger effect = higher value; concentration not given here.
A short description of assay [15]: compounds altering Cy5-DNA-NS3h complex signal – biochemical, LOPAC1280, artefact control for HCV NS3 helicase inhibitor project (AID 687037; call rule not given here). The settings on record: Cy5-DNA-NS3h complex fluorescence interference counterscreen.
Assay [16] can be described thus: JHH-DIPG-1 glioma cell viability, MIPE5.0 library, CellTiter-Glo luminescence, qHTS (AID 1347067).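 Further: cells exposed to compound for 48 hours before readout.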 The settings on record: JHH-DIPG-1 glioma viability, CellTiter-Glo ATP luminescence.
Assay [17] in a line: blockers of cellular phospholipid synthesis – cell-based, LOPAC library, screen 4, primary screen (AID 1347384; call rule not given here). The settings on record: animal cells, phospholipid biosynthesis inhibition screen; at 10 µM.
Assay [18] concerns the target Mitogen-activated protein kinase 7 (Homo sapiens) (UniProt Q13164). The assay is described as follows: Gal4-ERK5 driven luciferase induction – cell-based, HTS, primary screen (AID 1508626;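 active means luciferase signal above three times the same-plate solvent-only control wells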;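 further: luciferase driven by Gal4-ERK5 fusion binding five Gal4 sites before minimal TATA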). The settings on record: HeLa Gal4-ERK5 transactivation, 18 h, at 5 µM, stronger effect = higher value.
Assay [19] is described as follows: viability loss in pontine glioma line – cell-based, JHH-DIPG-1, MIPE4.0, CellTiter-Glo, qHTS, dose response (AID 1347062; cut-off not given, nearly all actives have AC50 up to about 27 µM;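 on AC50: cells exposed to compound for two days before readout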). Conditions: JHH-DIPG-1 viability, CellTiter-Glo ATP luminescence.
A short description of assay [20]: compounds altering HSF1 focus formation in cells – imaging, Selleck Cancer Library (AID 1347162; in the data active means plate-normalised HSF1 focus index below about 0.46). Conditions: human cells, HSF1 nuclear foci imaging, at 10 µM; SSMD: measured here: HSF1 foci SSMD mean; cell count: measured here: cell number; plate-normalised HSF1 focus index: stronger effect = lower value.
Where [21] appears, read: measured here: with BGB IC20 combination, at 0.5 µM.
The mark [22] stands for this setting: measured here: with cisplatin IC20 combination, at 0.5 µM.

Chain of Mitogen-activated protein kinase 7 (Homo sapiens) (Q13164 whole entry, looked up, the tested form may be a part): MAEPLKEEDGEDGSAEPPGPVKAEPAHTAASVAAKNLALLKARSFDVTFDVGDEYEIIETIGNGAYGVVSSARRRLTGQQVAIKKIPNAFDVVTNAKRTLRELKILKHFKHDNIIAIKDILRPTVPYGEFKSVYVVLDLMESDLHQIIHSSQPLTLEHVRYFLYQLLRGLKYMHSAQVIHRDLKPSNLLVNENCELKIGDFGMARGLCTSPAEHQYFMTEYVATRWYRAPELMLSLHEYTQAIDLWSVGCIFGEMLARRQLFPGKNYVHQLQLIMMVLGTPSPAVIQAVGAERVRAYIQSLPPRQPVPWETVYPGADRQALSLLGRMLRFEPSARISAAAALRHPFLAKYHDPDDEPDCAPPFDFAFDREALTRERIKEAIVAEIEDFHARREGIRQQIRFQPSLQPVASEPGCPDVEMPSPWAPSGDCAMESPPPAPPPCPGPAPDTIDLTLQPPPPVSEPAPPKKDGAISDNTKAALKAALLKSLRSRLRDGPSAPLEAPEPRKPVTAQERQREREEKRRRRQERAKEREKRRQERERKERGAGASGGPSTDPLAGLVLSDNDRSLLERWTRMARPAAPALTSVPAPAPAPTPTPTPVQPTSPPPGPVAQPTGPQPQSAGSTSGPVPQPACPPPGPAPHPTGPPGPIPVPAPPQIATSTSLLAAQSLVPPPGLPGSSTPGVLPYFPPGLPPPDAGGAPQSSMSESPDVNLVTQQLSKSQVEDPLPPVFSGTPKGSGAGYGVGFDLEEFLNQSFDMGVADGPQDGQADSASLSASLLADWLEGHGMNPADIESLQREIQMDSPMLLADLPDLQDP

In the case of `C[C@@H](CN1CC(=O)NC(=O)C1)N1CC(=O)NC(=O)C1`, the compound was classed as inactive in assay [1], in [2] and in [3]. For the same compound, the inhibition in assay [4] (at 0.5 µM, stronger effect = higher value) is -25.4% (inactive); in assay [4] (measured here: combination with BGB IC20, at 0.005 µM), 7.12%; in assay [4] (measured here: combination with BGB IC40, at 0.005 µM) it was 4.81%; in [4] (measured here: combination with BGB IC40, at 0.05 µM), -36.6%; in assay [4] (measured here: combination with cisplatin, at 0.5 µM, stronger effect = higher value) it was -24.5%; in assay [4] (measured here: combination with cisplatin, at 5 µM, stronger effect = higher value) it was -14.8%. Besides, the inhibition in assay [5] (BGB combo, at 5 µM) was 79.1%; in [5] (at 0.5 µM), -24% (inactive); in [5] (cisplatin combo, at 5 µM), -19.4%; in assay [5] (setting [21]), -11.3%; in assay [5] (setting [22]) it was -36.9%; in assay [5] (single agent, at 5 µM), 13.8%. The inhibition is -2.91% in assay [6] (BGB IC20 combo, at 0.005 µM); -23% in assay [6] (BGB IC40 combo, at 0.005 µM); 11.5% in assay [6] (BGB IC40 combo, at 0.05 µM); -30.5% (inactive) in assay [6] (at 0.5 µM); 8.27% in assay [6] (cisplatin combo, at 0.05 µM); -19.9% in [6] (cisplatin combo, at 0.5 µM). In addition, the inhibition in assay [6] (cisplatin combo, at 5 µM) was -27.8%; in assay [6] (measured here: 5 uM single agent, at 5 µM), -8.08%; in [7] (at 0.5 µM), -26.1% (inactive); in assay [7] (measured here: with BGB IC20, at 0.5 µM), -21.1%; in assay [7] (measured here: with BGB IC20, at 5 µM), -21.1%; in assay [7] (measured here: with cisplatin IC20, at 0.5 µM), -39.6%. The inhibition in [7] (measured here: with cisplatin IC20, at 5 µM) was -43.4%; in assay [7] (single agent, at 5 µM), -10%; in assay [8] (at 0.5 µM) it was -7.66% (inactive); in assay [8] (measured here: BGB combination, at 0.5 µM), 2.41%; in [8] (measured here: BGB combination, at 5 µM), -3.41%; in assay [8] (measured here: cisplatin combination, at 0.5 µM), -18.8%. In addition, the inhibition is -28.2% in [8] (measured here: cisplatin combination, at 5 µM); -9.97% (inactive) in assay [9] (at 0.5 µM); -43.1% in [9] (cisplatin combination, at 0.5 µM); -2.65% in assay [9] (cisplatin combination, at 5 µM); 19.5% in assay [9] (measured here: BGB IC40 combination 0.05 uM, at 0.05 µM); -11.9% in [9] (single agent, at 5 µM). Moreover, the inhibition was -20.1% (inactive) in [10] (at 0.5 µM); -55.6% in assay [10] (cisplatin combo, at 5 µM); -8.51% in [10] (measured here: BGB IC40 combination, at 0.05 µM); -37.1% in assay [10] (measured here: combination with cisplatin, at 0.5 µM); -16.8% in assay [10] (single agent, at 5 µM); -44.1% (inactive) in [11] (at 0.5 µM). Moreover, the inhibition in assay [11] (setting [21]) was -33.6%; in [11] (setting [22]), -51.8%; in assay [11] (single agent, at 0.05 µM) it was -57.8%; in assay [11] (single agent, at 5 µM), -52.7%.
In the case of `C1COC(NC(C2CC2)C2CC2)=N1`, the period change in assay [12] is 0.03 h (inactive). Also, in assay [13], the survival was 19 (inactive). In addition, in [14], the inhibition is 0% (inactive). Also, in assay [15], the fluorescence ratio (interference) is 1 (inactive). For the same compound, the result in [2], in assay [3], in assay [16] and in [17] was inactive.
As for `CN1CCC[C@@H]1Cc1c[nH]c2ccc(CCS(=O)(=O)c3ccccc3)cc12`, the outcome in assay [17] was inactive. Besides, the luciferase signal in assay [18] was 48 AU (inactive).
Turning to `CN=C(NC#N)Nc1ccc(C2=NNC(=O)CC2C)cc1` (configuration not stated), the period change in assay [12] was 0.035 h (inactive).
Regarding `COCCOC(=O)C1=C(C)NC(C)=C(C(=O)OC/C=C/c2ccccc2)C1c1cccc([N+](=O)[O-])c1` (configuration not stated), the inhibition in [14] is -1% (inactive). Further, in assay [15], the fluorescence ratio (interference) is 1 (inactive). In [17], the compound was called active.
For the compound `O=C(NOCC1CC1)c1ccc(F)c(F)c1Nc1ccc(I)cc1Cl`, the AC50 was 16.6 µM (active) in [19]; 20.9 µM (active) in assay [1]; 3.32 µM (active) in [2]; 2.35 µM (active) in [3]; 1.86 µM (active) in assay [16].
In the case of `CCC(C)(Oc1ccc(C2(c3ccc(OC(C)(CC)C(=O)O)cc3)CCCCC2)cc1)C(=O)O` (configuration not stated), the outcome in assay [19], in [1], in assay [2], in assay [3] and in assay [16] was inactive.
In the case of `O=C(O)C(=O)Nc1cccc(-c2nn[nH]n2)c1`, the result in [19], in [1], in [3] and in assay [16] was inactive.
For `Cc1oc(=O)oc1CN1CCN(c2cc3c(cc2F)c(=O)c(C(=O)O)c2n3C(C)S2)CC1` (configuration not stated), the outcome in assay [19], in assay [1], in assay [2], in assay [3] and in assay [16] was inactive.
With `CCN[C@H]1C[C@H](C)S(=O)(=O)c2sc(S(N)(=O)=O)cc21`, the survival in [13] was 14.7 (inactive). Further, the call in [19], in [1], in [2], in [3] and in [16] was inactive. This compound registered an SSMD in assay [20] of 2.68. In assay [20], this compound gave a cell count of 6990. The plate-normalised HSF1 focus index in [20] was 1.14 (inactive).
Turning to `Nc1ccn(C2CO[C@H](CO)O2)c(=O)n1` (some centres not stated), the compound was called inactive in assay [19], in [1], in assay [2], in [3] and in [16].
As to `CC1(COc2ccc(CC3SC(=O)NC3=O)cc2)CCCCC1` (configuration not stated), in [13], the survival was 117 (inactive).
Take `CC(=O)[C@H]1CC[C@H]2[C@@H]3CC=C4C[C@@H](O)CC[C@]4(C)[C@H]3CC[C@]12C`: in assay [13], the survival was 9.33 (inactive). Moreover, the compound was classed as inactive in assay [19], in assay [1], in assay [2] and in [16]. Moreover, the luciferase signal in assay [18] is 44 AU (inactive).
On to `Cc1[nH]c(=O)c(C#N)cc1-c1ccc2nccn2c1`, for which the inhibition in assay [14] was -1% (inactive). Moreover, in assay [15], the fluorescence ratio (interference) was 1 (inactive). In addition, the outcome in assay [19], in assay [1], in [3], in assay [16] and in [17] was inactive.
For `CC(C)C[C@H](NC(=O)[C@H](Cc1ccccc1)NC(=O)c1cnccn1)B(O)O`, the AC50 is 0.0209 µM (active) in assay [19], 0.00833 µM (active) in assay [1], 0.00662 µM (active) in assay [3] and 0.0263 µM (active) in [16]. The SSMD in [20] was found to be 3.94. Further, in assay [20], the cell count was found to be 7530. Moreover, in assay [20], the plate-normalised HSF1 focus index was 1.14 (inactive).
